Rows were chosen to be rich in hits. Some 6.7% of all compounds tested hit in one or more screens of this group.
Bead autofluor: compound fluorescence in toxin protease inhibitor counterscreen | 360,000 tested, 3.1% active | fluorescence intensity (no concentration beside the values) | compound autofluorescence counterscreen, microsphere flow cytometry; active compounds read high; in the data active means fluorescence intensity above about 16000; inconclusive means no clear call, values can overlap the other calls
Anthrax LF inh2: inhibitors of Bacillus anthracis lethal factor protease. P15917. multiplex microsphere protease cleavage assay, LF. inhibition, % at 10 µM. 360,000 tested, 0.12% active; further: plate controls were buffer without enzyme for full effect and enzyme alone for no effect
GDH-TPI counter: counter-screen for M. tuberculosis FBA inhibitors: GDH-TPI coupled enzymes; GDH-TPI coupled enzyme counterscreen, NADH absorbance; inhibition, % at 4.8 µM; 360,000 tested, 1.2% active; in the data active means inhibition above about 30%;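 further: 0% = DMSO wells and 100% = wells lacking the enzyme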
BoNT F protease: BoNT F light chain protease inhibition; Multiplex microsphere protease cleavage assay, flow cytometry; inhibition, % at 10 µM; 360,000 tested, 0.22% active; AID 588497; in the data active means inhibition above about 35%, passing the limit was not always enough; inconclusive means no clear call, values can overlap the other calls; further: plate controls were buffer without enzyme for full effect and enzyme alone for no effect
Mtb FBA inh: inhibitors of M. tuberculosis fructose-bisphosphate aldolase; purified M. tuberculosis FBA, fluorescence read-out; inhibition, % at 1 µM; P9WQA3; 360,000 tested, 2.3% active; AID 588726; in the data active means inhibition above about 27%;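 further: 0% = vehicle and 100% = reference inhibitor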
Target sequence (P9WQA3 whole entry, looked up): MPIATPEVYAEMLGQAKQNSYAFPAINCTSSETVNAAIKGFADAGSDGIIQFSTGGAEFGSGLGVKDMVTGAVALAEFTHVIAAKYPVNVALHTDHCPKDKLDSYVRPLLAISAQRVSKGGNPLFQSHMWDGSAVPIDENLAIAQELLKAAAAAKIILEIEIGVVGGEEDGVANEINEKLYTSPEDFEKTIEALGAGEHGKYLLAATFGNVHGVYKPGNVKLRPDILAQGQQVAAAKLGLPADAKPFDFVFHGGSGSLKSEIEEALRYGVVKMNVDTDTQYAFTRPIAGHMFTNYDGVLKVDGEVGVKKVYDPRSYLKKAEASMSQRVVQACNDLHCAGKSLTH
BoNT-A LC inh2: inhibitors of Botulinum neurotoxin A light chain protease; multiplex microsphere protease substrate cleavage, flow cytometry; inhibition, % at 10 µM; 360,000 tested, 0.17% active; AID 588499; further: plate controls were buffer without enzyme for full effect and enzyme alone for no effect
The depositor's hits bear a star; u = inconclusive; x = no result shown; + = active, no number. Unless noted, no stated cut-off is given here; in the data, active means inhibition above about 30%; inconclusive means no clear call, values can overlap the other calls; inactive means below that.

SMILES	Bead autofluor	Anthrax LF inh2	GDH-TPI counter	BoNT F protease	Mtb FBA inh	BoNT-A LC inh2
COc1ccc(/C=C/c2nnc(NC(=O)C(C)(C)C)s2)cc1	4642	3	52*	u	9	5
O=S(=O)(Nc1nc2ccccc2nc1N1CCc2ccccc2C1)c1ccc(Br)cc1	2548	0	18	13	126*	4
N#Cc1c2c(c(NCCOCCO)n3c1nc1ccccc13)CCCC2	4296	4	10	-8	15	-3
O=C(COC(=O)c1cccnc1Cl)NCc1ccc(F)cc1	3519	-4	0	6	-2	0
COc1ccc(C(=O)Nc2ccc(-c3cn4ccsc4n3)cc2)cc1S(=O)(=O)N1CCOCC1	20320*	-10	17	4	0	u
CCOC(=O)c1c(C)n(CC(COC(C)=O)OC(C)=O)c2ccc(OC(C)=O)cc12 (stereo unspecified)	16360*	-2	14	-8	-4	0
CC(=O)Nc1ccc(C(=O)Cn2nnc3ccccc3c2=O)cc1	18940*	-2	-7	2	-1	3
COc1cc(-n2c(=O)c3ccccc3n(Cc3cccc(C)c3)c2=O)cc(OC)c1OC	4240	-4	-8	-6	-2	0
CCc1cc2c3c(c(=O)oc2cc1OC(C)C(=O)O)CCCC3 (stereo unspecified)	2827	9	16	15	159*	2
CCOC(=O)C1=C(C)Nc2nc(SC)nn2C1c1ccc(C(=O)OC)cc1 (stereo unspecified)	9712	-15	0	-1	-2	-1
S=c1[nH]nc(C2CCCCC2)n1/N=C/c1cccc(Br)c1	3641	-9	-8	20	3	-1
Cn1nc(C(=O)NCCN2CCOCC2)c2ccccc2c1=O	11160	0	1	-8	0	0
Nc1nc2c(ncn2[C@@H]2O[C@H](CNC(=O)[C@H](N)Cc3ccccc3)[C@@H](O)[C@H]2O)c(=O)[nH]1	5800	1	x	-2	3	-1
CC(C(=O)N1CCCc2ccccc21)N1CCN(c2ccccn2)CC1 (stereo unspecified)	6089	6	0	-10	1	-2
O=C1COc2ccc(C(=O)COC(=O)/C=C/c3ccc(Br)o3)cc2N1	6287	0	11	-2	3	-2
COc1ccc(/C=N/NC(=O)c2cccnc2)cc1	3673	-5	14	-20	-1	-2
O=C(NCc1ccccn1)C1CCN(Cc2cnn(-c3ccccc3)c2-n2cccc2)CC1	22540*	-2	-3	3	2	1
Cc1ccc(C2N=C(N)Nc3nc4ccccc4n32)cc1 (stereo unspecified)	3407	-8	-1	-5	2	-1
CC(=O)Nc1cccc(-c2nc3ccccc3o2)c1	3804	-2	-6	26	7	0
COc1ccc(C(=O)Nc2ccc(C)cn2)c(OC)c1	21063*	-2	-15	-6	0	-4
COc1cc(NC(=O)c2cc(-c3cccnc3)nc3ccc(Br)cc23)cc(OC)c1	4404	-6	13	-3	4	2
O=C1NC(=O)N(c2ccccc2)C(=O)/C1=C/c1coc2ccc(O)cc2c1=O	4471	-8	31*	-5	-1	-2
Cc1ccc(-c2nc3ccccc3c(=O)n2CCCN2CCOCC2)cc1	4429	2	4	-15	2	-2
O=C(CSc1nc(C2CC2)nc2ccccc12)N1c2ccccc2Sc2ccc(C(F)(F)F)cc21	21370*	-2	-9	-3	-7	-1
CCOC(=O)/C(C#N)=C/C=C1/C=CC=CN1C	3559	u	-4	38*	-41	2
SMILES	Bead autofluor	Anthrax LF inh2	GDH-TPI counter	BoNT F protease	Mtb FBA inh	BoNT-A LC inh2
COc1ccc(OCc2nnc(SCC(N)=O)n2-c2ccccc2OC)cc1	19312*	-3	2	-4	3	1
COc1ccccc1-c1coc2c(CN3CCCC(C)C3)c(O)ccc2c1=O (stereo unspecified)	3724	-1	9	2	+	-2
O=C(Nc1ccccc1)C1=C(Nc2ccccc2)CSC1	3816	-3	1	-4	1	-1
CC1CCCCC1NC(=O)c1cn(C)c2ccc(S(=O)(=O)N3CCCC3)cc2c1=O (stereo unspecified)	20217*	-2	9	-3	-2	u
COc1cccc2oc3ccc(C#CC4(N)CCCCC4)cc3c(=O)c12	4044	-4	26	-2	23	0
O=C(CN1CCOCC1)Nc1scc2c1c(=O)oc1ccccc12	3541	u	1	-4	2	-5
CCOC(=O)c1ccc(S(=O)(=O)N2CCN(CC3CC=CCC3)CC2)cc1 (stereo unspecified)	17091*	-8	-4	7	7	u

Assay outcomes (PubChem BioAssay)
